This excerpt belongs to a sample that is enriched for hits.
CHX counter – Cycloheximide Counterscreen for Small Molecule Inhibitors of Shiga Toxin | max response, % | cell reporter, cycloheximide protein synthesis inhibition counterscreen | 12% of 300,000 active | AID 2314, 2010; in the data active = max response mostly above about 13%, no sharp cut-off; inactive = mostly below about 14%; note: read at 38.3 µM for the half of the compounds with a filed dose
Vaccinia Venus – qHTS for Stage-Specific Inhibitors of Vaccinia Orthopoxvirus: Venus Reporter Primary qHTS; Potency, µM (highest dose often 36.5 µM), hits mostly inhibitors; 0.46% of 330,000 active; Vaccinia virus Venus reporter expression, fluorescence; calls by dose curve; tested in A549 cells; note: nearly all actives have a fitted effect of over 30% in size
Vaccinia mCherry – qHTS for Stage-Specific Inhibitors of Vaccinia Orthopoxvirus: mCherry Reporter Primary qHTS; Vaccinia virus mCherry reporter infection, fluorescence; Potency, µM (series often up to 36.5 µM), actives largely listed as inhibitors; 0.63% of 310,000 active; AID 720579, 2013; calls by dose curve; tested in A549 cells; note: nearly all actives have a fitted effect of over 35% in size
Lassa entry inh – qHTS for Inhibitors of binding or entry into cells for Lassa Virus. Lassa virus pseudotype entry inhibition, cell reporter. Potency, µM (series often up to 37.9 µM), actives largely listed as inhibitors. 1.2% of 300,000 active. AID 540256, 2011; calls by dose curve; tested in HEK293 cells; note: nearly all actives have a fitted effect of over 50% in size
Shiga inhibitor – A qHTS for Small Molecule Inhibitors of Shiga Toxin | Vero cells, Shiga toxin protein synthesis inhibition reporter | inhibition, % at 38.7 µM | 9.2% of 290,000 active; in the data active = inhibition mostly above about 28%, no sharp cut-off; inactive = mostly below about 43%
Marburg entry inh – qHTS for inhibitors of binding or entry into cells for Marburg Virus; Marburg virus pseudotyped entry inhibition, cell reporter; Potency, µM (top dose mostly 37.8 µM), usual class: inhibitors; 1.8% of 300,000 active; AID 540276, 2011; calls by dose curve; tested in HEK293 cells
Hits are given with their value; 0 = inactive; ? = inconclusive; - = not tested or not shown; [ ] = another dose, or the depositor's remark.

SMILES	CHX counter	Vaccinia Venus	Vaccinia mCherry	Lassa entry inh	Shiga inhibitor	Marburg entry inh
CCOC(=O)/C(C#N)=C/Nc1ccccc1OC	25.2	-	-	0	43.1	0
Cc1ccc(-c2noc(-c3ccoc3C)n2)cc1	49	0	0	?	83	?
COC(=O)c1ccc(CN2C[C@H](Sc3ccccn3)C[C@H]2C(=O)N(C)C)cc1	-	0	0	-	-	-
CCOC(=O)Cn1c(=N)n(CCOc2ccc(OC)cc2)c2ccccc21	0	0	0	0	0	?
CCOc1ccc(CCNC(=O)COC(=O)COc2ccc(C(C)=O)cc2)cc1OCC	-	0	0	0	-	0
COc1cccc(C(=O)Nc2ccc3nc(N4CCN(c5ncccn5)CC4)cc(C)c3c2)c1OC	13.6	-	-	-	0	-
COc1ccc(CCNC(=O)CN(c2ccc(OC)c(OC)c2)S(=O)(=O)c2ccccc2)cc1OC	0	-	-	-	0	-
Cc1cc(C)cc(-n2c(SCC(=O)N3CCCCC3)nc3c([nH]c4ccccc43)c2=O)c1	-	?	0	0	-	-
O=C(CN1C(=O)NC2(CCCc3ccccc32)C1=O)c1ccccc1F (configuration not stated)	-	0	0	0	-	0
O=C(OCCN1CCCCC1)c1ccccc1Cl	29.2	0	0	0	0	0
COc1ccc([C@@H](C)NC(=O)CCc2nnc(-c3cc(C)on3)o2)cc1	0	0	0	0	0	0
CCCCOc1ccc(/C=C/C(=O)NCCc2nc3ccccc3[nH]2)cc1	0	0	0	0	0	0
CCOc1ccccc1C(=O)Nc1cccc(-c2ccc3nncn3n2)c1	0	0	0	?	0	7.1µM
COc1ccc(OC)c(Nc2nc(-c3cccs3)cs2)c1	23	0	0	0	0	0
O=C(/C=C/c1ccc2c(c1)OCO2)c1cccnc1	22	0	0	0	0	0
C/C(=N\NC(=O)c1ccccn1)c1ccc(Cl)cc1	32.8	0	0	?	52.9	?
COc1ccc([C@H]2CC(=O)C=C(c3cccc(OC)c3OC)C2)cc1OC	-	0	?	-	-	-
CCOC(=O)c1c(C)oc2nc(C)nc(NCC3CCN(Cc4ccc(C)cc4)CC3)c12	-	0	0	0	-	-
CCCc1cc(=O)oc2c3c(cc(OCC(=O)N[C@@H](C)C(=O)O)c12)OC(C)(C)CC3	0	0	0	0	0	0
O=C(Nc1ccc(F)cc1)N1CCOCC1	0	-	-	?	0	0
O=C(/C=C/c1cccs1)NCc1ccc2c(c1)OCO2	37	0	0	?	34	0
CCOc1ccccc1NC=C1C(=O)OC(C)(C)OC1=O	0	-	-	?	0	?
CSc1nnc(-c2sc3cc(C(F)(F)F)cnc3c2-c2ccccc2)n1C	0	?	-	?	0	1.6µM
O=C(Nc1ccc2c(c1)OCCO2)C1CCN(S(=O)(=O)c2cccs2)CC1	24	-	-	0	0	0
CC1CC2(C)Oc3ccccc3CC2C(C)C1CNCCCN(C)C (configuration not stated)	0	14µM	?	?	0	?
SMILES	CHX counter	Vaccinia Venus	Vaccinia mCherry	Lassa entry inh	Shiga inhibitor	Marburg entry inh
O=C1CC(NC2CCN(C(=O)c3cccc(F)c3)CC2)C(=O)N1 (configuration not stated)	0	0	0	0	0	0
CC(=O)[C@@]1(C)OC(N)=C(C#N)[C@@H](c2ccccc2)C1(C#N)C#N	-	-	-	-	-	0
Cc1c(/C(O)=C2\C(=O)C(=O)N(CCN3CCOCC3)[C@H]2c2cccnc2)cnn1-c1ccccc1	-	-	-	-	-	0
CCC1CCCCN1C(=O)CCc1nnc(C2CCCCC2)o1 (configuration not stated)	47	0	0	0	66	?
O=c1c(-c2ccc(Cl)cc2)coc2c(CN3CCOCC3)c(O)ccc12	0	0	0	?	0	?
CC[n+]1c(/C=C/C=C2/N(C)c3ccccc3C2(C)C)sc2ccccc21	-	-	-	1.3µM	-	0.92µM
O=C(CCCc1ccccc1)NC12CC3CC(CC(C3)C1)C2	45.5	-	-	-	-	-
Cc1ccc(-c2noc(-c3c(C)noc3C)n2)cc1	0	-	-	-	0	-
CCNC(=O)O/N=C(\C)c1sc(-c2ccc(Cl)cc2)nc1C	52	0	0	0	114	?
NC(=O)C1(N2CCCCC2)CCN(C(=O)Nc2ccc(F)cc2F)CC1	-	0	0	0	-	0
Cc1nc2nc(C)c(NS(=O)(=O)c3ccc(F)cc3)c(=O)n2[nH]1	-	0	0	0	-	0
C=CCn1c(CC(=O)OC)csc1=Nc1ccc(C(C)=O)cc1	33	0	0	0	63	0
COC(=O)c1ccccc1Oc1cnc2ccccc2n1	0	0	0	?	0	0
Cc1cc(C(F)(F)F)n2nc(-c3cccs3)cc2n1	31	0	0	0	39	?
COc1ccc(/C=C2\SC(N)=NC2=O)cc1Br	19.2	0	0	0	-	0
CC(=O)c1ccc(NC(=O)c2ccc([N+](=O)[O-])o2)cc1	33.7	-	-	-	97.9	-
O=C(Nc1ccccn1)c1ccc(C(=O)Nc2ccccn2)cc1	0	-	-	-	0	-
c1ccc(-c2ccc(CN3CCSCC3)cc2)cc1	24.6	0	0	0	77.3	0
C[C@@H]1CCCCO[C@@H](CN(C)C(=O)Cc2ccccc2)[C@@H](C)CN([C@H](C)CO)C(=O)c2cc(NC(=O)C3CCCCC3)ccc2O1	-	0	0	-	-	-
N/C(=N\OC(=O)c1cccnc1)c1ccccc1Cl	27	0	0	-	84	-
Cc1ccc(O)c(C2=NNC(c3ccc(Cl)cc3)C2)c1 (configuration not stated)	59	0[7.34 µM]	0[7.34 µM]	-	70	-
COCCC(=O)N1CCC(Oc2ccc(C(=O)NCCC3=CCCCC3)cc2)CC1	19	-	-	-	0	-
COc1ccc(C2CC(c3cccs3)=NN2C(=O)c2ccccc2)cc1OC (configuration not stated)	0	0	0	0	0	0
